An excerpt weighted towards active compounds, which were near 2% of everything screened.
Calb FLC: C. albicans growth inhibition with fluconazole, primary screen, CaCi-2 strain, Alamar Blue fluorescence | actives 0.57% (n = 300,000) | C. albicans CaCi-2 (fluconazole-resistant clinical isolate) + fluconazole, 48 h | growth inhibition, % (concentration not given with the values);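 active means growth inhibition above about 58% in most replicates, limit read from the data, passing the limit was not always enough; inconclusive means exactly half the replicates above a set limit; inactive means most replicates below a set limit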;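 further: all wells also contain fluconazole at 8 µg/ml as a sub-toxic cotreatment; 0% = median of DMSO wells and 100% = median of geldanamycin control wells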
Jurkat NFkB inh: inhibitors of induced NF-kB luciferase reporter, primary screen, TCR NF-kB activation inhibitor project, cell-based, luminescence, uHTS. inhibition, % at 4 µM. actives 0.53% (n = 330,000). Jurkat, PMA/ionomycin-induced NF-kB luciferase reporter. AID 435003, 2010; in the data active means inhibition above about 50%
697 NFkB inh: inhibitors of PMA/ionomycin-induced NF-kB reporter, 697 cells, primary screen, B-cell NF-kB inhibitor project, cell-based, luminescence, uHTS | 697 B-cell NF-kB luciferase reporter, 16 h | inhibition, % at 4 µM | actives 0.33% (n = 330,000); in the data active means inhibition above about 35%
Beta cell apopt: inhibitors of cytokine-induced beta cell apoptosis, primary screen, luminescence | protection from apoptosis, % (test concentration not listed) | actives 0.8% (n = 300,000) | INS-1E cytokine-induced death, ATP luminescence, 48 h; percent of positive-control rescue, neutral wells zero;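 active means Every replicate reaches about 75%, or at least half do and their mean reaches it too, limit read from the data; inconclusive means At least half of replicates reach the limit but their mean does not; inactive means Under half of replicates reach the limit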;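 further: 0% = cytokine-treated negative control wells and 100% = positive control rescue; higher means more ATP so stronger rescue from cytokine killing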
Shn3 3UTR inh: reduction of Shn3 3'UTR firefly luciferase signal, primary screen, Schnurri-3 inhibitor project, cell-based, Clone20 osteoblasts, set 2; AID 588674, 2011; actives 0.52% (n = 360,000); inhibition, % at 12.5 µM; Clone20 osteoblast Shn3 3'UTR firefly luciferase, 24 h;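 active means mean inhibition of at least 75% with every replicate also reaching 75%; inconclusive means mean inhibition at least 75% but some replicate below; inactive means mean inhibition below 75%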;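 further: 0% = median of neutral control wells and 100% = pilot-screen positive control compound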
An asterisk follows results filed as active; u = inconclusive; x = no result given.

SMILES | Calb FLC | Jurkat NFkB inh | 697 NFkB inh | Beta cell apopt | Shn3 3UTR inh
Cc1cccn2c(=O)c3cc(C(=O)NCC4CCCO4)c(=N)n(C4CCCC4)c3nc12 (configuration not stated) | 0.1 | -10.5 | 16.0 | x | 4.4
N#C/C(=C\c1ccc(Cl)c([N+](=O)[O-])c1)c1ccccn1 | 51.2 | -0.1 | 2.1 | 3.6 | 25.8
S=C(NCCSCc1c(Cl)cccc1Cl)Nc1ccccc1 | 95.1* | 9.7 | 1.8 | 4.5 | 11.5
CCCOc1cccc(C(=O)N/N=C/c2coc3ccccc3c2=O)c1 | 108.4* | -3.1 | 22.1 | -5.3 | -2.7
COc1cccc(N/C=C/C(=O)c2ccc(Cl)cc2)c1 | u | x | x | 0.3 | -42.2
O=C(O)c1ccc(N/N=C/c2ccc(-c3ccccc3)cc2)cc1 | 35.1 | x | x | x | -50.9
Cc1ccc(C(=O)N2N=C(c3ccc(Br)cc3)CC2c2ccccc2O)cc1 (configuration not stated) | -3.2 | -15.3 | -12.1 | 78.1* | -10.8
FC(F)Sc1ccc(N=C2NN=C(c3ccc4c(c3)OCCO4)CS2)cc1 | 2.9 | -12.1 | -19.8 | 101.5* | 20.2
O=C1C=CC(=O)c2c(O)c(N3CCN(CCOCCO)CC3)c(Br)c(O)c21 | x | x | x | x | 92.9*
O=C(O)c1ccc(CNC(=O)C2CCN(S(=O)(=O)c3ccc4c(c3)OCCO4)CC2)cc1 | x | x | x | x | -3.1
Cc1ccc(F)c(S(=O)(=O)NC(=O)C2(C)CCN2C(=O)C/C=C/c2ccccc2)c1 (configuration not stated) | x | x | x | x | 5.4
CCOC(=O)/C=c1/s/c(=C/c2ccccc2OC)c(=O)n1CC(=O)N1CCOCC1 | x | x | x | x | -15.6
O=C(Cc1ccc([N+](=O)[O-])cc1)N/N=C/c1ccc([N+](=O)[O-])o1 | 5.8 | -5.0 | 7.6 | 97.2* | 1.1
Cc1nc(-n2[nH]c3c(c2=O)CCCC3)[nH]c(=O)c1Cc1ccccc1 | 89.3* | -14.8 | -12.7 | -5.9 | 82.7
CC(C)(C)CC(C)(C)c1ccc(OCCOCC[N+](C)(C)Cc2ccccc2)cc1 | x | 13.1 | 8.8 | 100.0* | 87.7*
O=[N+]([O-])c1cc(O)c2ncccc2c1 | 104.8* | -4.7 | -7.3 | x | x
O=C(NC(NC(=S)Nc1ccccc1)C(Cl)(Cl)Cl)c1cccc(Cl)c1 (configuration not stated) | -3.9 | 17.4 | 2.6 | 94.8* | 50.6
C#CCOCCOCCOCCNc1nc(N2CCN(C(=O)CCCCCCCCCCNC(=O)[C@H]([C@@H](C)CC)n3cc(CCCCCN)nn3)CC2)nc(N2CCN(C(=O)CCCCCCCCCCNC(=O)[C@@H]([C@H](C)O)n3cc(C)nn3)CC2)n1 | x | 49.2 | -24.6 | 81.4* | 15.2
Cc1cc(S(=O)(=O)c2ccc(Cl)cc2)nc(S(=O)(=O)c2ccc(Cl)cc2)c1C#N | x | x | x | x | 90.8*
COc1ccc(O)c(/C=N/Nc2nc3ccccc3[nH]2)c1 | 4.2 | -24.9 | 9.6 | x | -1.7
Cc1ccc2cc(C=C(C#N)C#N)c(N3CCCCC3)nc2c1 | 58.2* | 6.7 | -2.5 | 2.5 | -14.1
Nc1c(S(=O)(=O)c2cccc(Cl)c2)c2nc3ccccc3nc2n1/N=C/c1ccc(O)c(O)c1 | 85.3* | 2.7 | -8.2 | 51.2 | x
CCOc1ccc(S(=O)(=O)Nc2ccccc2C(=O)N2CCOCC2)cc1 | 7.3 | -0.9 | 20.1 | -6.2 | -9.8
COc1ccc(N(C(=O)c2ccco2)C(C(=O)NC2CCCCC2)c2cccs2)cc1OC (configuration not stated) | 15.9 | -8.3 | 17.5 | -3.2 | -2.7
N#CC(C#N)=C(Nc1ccc(F)cc1)SCc1cccc(Br)c1 | u | x | x | 105.3* | 77.0
SMILES | Calb FLC | Jurkat NFkB inh | 697 NFkB inh | Beta cell apopt | Shn3 3UTR inh
NC(=O)C1CCN(CC(=O)N2N=CCC2c2ccccc2)CC1 (configuration not stated) | u | 10.8 | 8.9 | 4.3 | 6.8
Oc1ccc(N2CCN(C(=S)NCCc3ccccc3)CC2)cc1 | 106.2* | 6.4 | 3.2 | 2.8 | 31.3
Cc1cccc(Cn2c(O)c(N=NC(=S)Nc3ccccc3F)c3ccccc32)c1 | 113.8* | 1.8 | 2.3 | 40.5 | 31.9
COc1ccc(-c2ccc(C(=O)NCCc3ccccc3)c3occc23)c(C)c1 | x | x | x | x | -39.0
COc1ccc(-n2c(-c3ccc(Br)cc3)c[n+]3c2CCC3)cc1 | -4.8 | 23.1 | 6.8 | 75.6* | 69.7
Cc1ccc(S(=O)(=O)N2CCOCC2)cc1C(=O)Nc1nc(-c2ccccn2)cs1 | x | 23.5 | -18.1 | 76.0* | 75.5
CCOC(=O)C1CCN(c2ncnc3c2cnn3-c2ccccc2)CC1 | -2.4 | 6.0 | 27.4 | 0.1 | -18.8
CC[C@H](C)[C@H]1O[C@]2(CC[C@@H]1C)C[C@@H]1C[C@@H](CC=C(C)[C@@H](O[C@H]3C[C@H](OC)[C@@H](O[C@H]4C[C@H](OC)[C@@H](O)[C@H](C)O4)[C@H](C)O3)[C@@H](C)C=CC=C3CO[C@@H]4[C@H](O)C(C)=C[C@@H](C(=O)O1)[C@]34O)O2 | x | 14.6 | 0.2 | 87.3* | 97.4*
CCOc1ccc(S(=O)(=O)NCCc2ccccn2)cc1 | x | 7.8 | 8.6 | -1.5 | 4.9
Cc1ccc(-n2c(-c3ccccc3)c[n+]3c2CCC3)cc1 | 95.9* | 34.7 | 23.0 | 108.9* | 77.7
Cc1ccc(S(=O)(=O)CCC(=O)Nc2sccc2C#N)cc1 | 23.9 | -9.6 | 7.2 | -14.3 | 4.9
O=C(NCCc1ccc(F)cc1)c1ccncc1 | 0.9 | 8.3 | -0.3 | x | -5.8
O=S(=O)(c1ccc(Cl)s1)N1CCCc2cccc(O)c21 | 68.0* | -61.7 | -96.0 | 13.3 | -105.7
COc1ccccc1CNC(=O)CCS(=O)(=O)c1ccc(Cl)cc1 | -7.5 | 1.2 | 14.1 | -8.7 | -10.3
CC(=O)c1ccc(NS(=O)(=O)c2cccc3cccnc23)cc1 | x | x | x | x | -13.1
CC1CCC(C(C)C)C(OC(=O)Cn2c(-c3ccc(F)cc3)[n+](C)c3ccccc32)C1 (configuration not stated) | x | 36.8 | -105.6 | 105.1* | 72.0
COC(=O)[C@@H](NC(=O)Nc1ccccc1F)C(C)C | -21.3 | 4.2 | 11.5 | -2.1 | 13.8
Cc1ccc(NC(=O)CN2C(=O)S/C(=C\c3ccccn3)C2=O)cc1 | 2.2 | 5.7 | 1.2 | -0.8 | -6.6
CC(NC(=O)Nc1ccccc1F)C(C)(C)C (configuration not stated) | 58.4* | 2.5 | 5.6 | -9.2 | 9.9
CN1CCN(CC(=O)Nc2ccc(OC(F)(F)F)cc2)CC1 | -6.0 | -17.8 | 13.2 | -2.4 | 15.6
Cc1[nH]c2ccccc2c1CN1CCN(c2ccccn2)CC1 | 10.5 | 20.9 | 15.6 | 92.3* | x
CN(C)c1ccc(/C=C(/NC(=O)c2ccccc2)C(=O)N2CCCC2)cc1 | 4.6 | 1.7 | 3.3 | 0.2 | -9.2
